Growth inhibition data for 30 compounds are collected here from PubChem BioAssay (NCI).

This is part of a sample that, as a whole, favours compounds with a hit. Of some 79,000 tested, about 15% had one in any assay. Activity calls are given as the source filed them. Cut-off read from the data, not from the text of the source: active = growth inhibition above about 70%; inactive = the rest.

The assay in a line: NCI Yeast Anticancer Drug Screen. Data for the cln2 rad14 strain (AID 165).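 Note: 0% = growth equal to vehicle treated cultures.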 The conditions noted are these: S. cerevisiae cln2 rad14 strain, at 50.0 µM, active compounds read high. The method in brief: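 Growth inhibition, relative to vehicle-treated controls, is the read-out. The test organism is a yeast strain with defined genetic alterations, cln2 rad14.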
With `C/C(=N\NC(=S)SCc1ccccc1)c1ccccn1`, the growth inhibition is 86.1% (active).

With `CN(C)c1ccc(Sc2ccc3nc(N)nc(N)c3c2)cc1`, the growth inhibition was 25.4% (inactive). As for `COc1ccc(C2c3cc4c(cc3OC(C)(O)C2C)OCO4)c(OC)c1` (stereo not given), the figure is 89.3% (active).

For `COc1cc(C2SCC(=O)N2c2ccc(-c3ccc(-n4c(-c5ccccc5)nc5ccccc5c4=O)cc3)cc2)cc(OC)c1OC` (stereo not given), the growth inhibition is 52.4% (inactive). Next, `COc1ccc(Br)c(C(=O)Sc2nnnn2-c2cccc(Cl)c2)c1`: 76.2% (active). Next, `O=C(NNc1ccnc2cc(Cl)ccc12)/C(=C\c1ccccc1Cl)NC(=O)c1ccccc1`: 55.4% (inactive); `CSC(=S)Nc1cccc(C)n1`: 38.2% (inactive). Next, `O=C(/C=C\c1ccc(Cl)cc1Cl)c1cccs1`: -29.9% (inactive); `COc1ccc(-c2cn(-c3ccc(I)cc3)c3ncnc(N)c23)cc1`: -0.5% (inactive). With `CN(C)c1ccc(C(C#N)=C(C#N)C#N)cc1`, the growth inhibition was 59.5% (inactive).

Consider `CC1(C)[C@@H]2CC[C@]1(C)[C@H](OC(=O)CSC#N)C2`, for which the growth inhibition was 94.8% (active). Next, `NNC(=O)CCc1ccc2ccc3ccccc3c2c1`: 24.6% (inactive); `COc1ccc(/C(C)=N/OC(=O)c2c(-c3ccccc3Cl)noc2C)cc1CN1CCOCC1`: 45.8% (inactive); `S=C(Nc1ccc(Cl)cc1)SC1CCCCC1`: 87.7% (active). Next, `Nc1nc(-c2cccnc2)cc(-c2cc(-c3cccnc3)nc(N)n2)n1`: 9.95% (inactive); `COC1=CC(=O)C2C(C1=O)C(c1ccc(Cl)cc1)[C@@H]2C` (stereo not given in full): 90.5% (active). For the compound `c1ccc(-c2nc3cccnc3s2)cc1`, the growth inhibition is 5.55% (inactive).

Regarding `O=[N+]([O-])c1cc(CCl)ccc1CCl`, the growth inhibition is 98.3% (active).

For `COc1ccc(/C=C2\SC(=S)N(/C=C/c3nc4ccccc4[nH]c3=O)C2=O)cc1OC`, the growth inhibition was 32.5% (inactive). As for `CCCN(CCC)CC(O)c1cc(-c2ccc(Cl)cc2)nc2c(C)c(Cl)ccc12` (stereo not given), the figure is 97.6% (active); as for `O=C(Nc1ccccc1)OCCc1ccc(Cl)c(Cl)c1`, 86% (active). As for `CC(O)C(O)C(O)C(/C=N\Nc1ccccc1)=N/Nc1ccccc1` (stereo not given), the growth inhibition was 8.25% (inactive).

Take `Cc1cc(I)ccc1N`: the growth inhibition was 62.1% (inactive).

For `FC(F)(F)c1cc(NC(=S)N2c3ccccc3-n3cccc3C2c2cccnc2)cc(C(F)(F)F)c1` (stereo not given), the growth inhibition was 43.6% (inactive). Next, `CC(C)(CN1CCCCC1)C(=O)CC(SCCS(=O)(=O)O)c1ccc(Br)cc1` (stereo not given): 56.7% (inactive). Next, `C[Si](C)(C)CNC(=O)OCc1ccccc1`: -22.8% (inactive); `CC(C(=O)N1C(=O)N(C(=O)[C@H](C)C(O)c2ccccc2)[C@H](c2ccccc2)[C@H]1c1ccccc1)[C@@H](O)c1ccccc1` (stereo not given in full): 77.2% (active). Next, `Oc1cccc2c(Cl)ccnc12`: 91.8% (active). For `O=C1C=CC(=C(c2ccccc2)c2ccccc2)c2ccccc21`, the growth inhibition is -44.3% (inactive). Next, `S=C(S)NN1CCOCC1`: 87.5% (active).
